From PubChem
Platelet DG rel – platelet dense granule release activity. human platelet-rich plasma, SFLLRN dense granule ATP release, luminescence. inhibition, %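 (compounds screened at 7.5 µM in platelet-rich plasma)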. 0.22% of 300,000 active. AID 1663;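 active means mean replicate score, as percent of positive control, at or above 50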
HIF act – HIF pathway transcriptional activation; 0.32% of 300,000 active; AID 1910; U2OS HRE-luciferase reporter, luminescence; normalized: DMSO 0%, desferrioxamine 100%; activation, % at 7.5 µM (by protocol);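 active means mean activation of at least 10% of the iron chelator positive control signal, with at least half of replicates also reaching 10%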
CHT allo act – allosterically activates the human high affinity choline transporter; Q9GZV3; CHT-expressing cells, membrane potential dye, choline EC20; hits give high values; LV-AA mutant CHT in HEK293 cells; B-score at 10 µM; 0.49% of 310,000 active; AID 488977;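 active means initial fluorescence not abnormally high and integrated response B-score, plate-corrected, over 3 SD above library mean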
CHT block – inhibits the human high affinity choline transporter | B-score at 10 µM | 0.86% of 310,000 active | CHT-expressing cells, membrane potential dye, choline response; hits give low values | Q9GZV3;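 active means B-score over 3 SD under the library average, and starting fluorescence ratio not unusually high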;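 further: choline stimulus applied at its EC90 after an EC20 pre-addition; B-score computed on integrated fluorescence ratio after choline addition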
VLA-4 inh – inhibition in a human VLA-4 binding assay; P13612; VLA-4 expressing cells, ligand binding flow cytometry; inhibition, % (about 7 µM as worked out from the volumes in the protocol); 0.2% of 330,000 active; AID 2557; in the data active means inhibition above about 50%
Target sequence (P13612 whole entry, looked up): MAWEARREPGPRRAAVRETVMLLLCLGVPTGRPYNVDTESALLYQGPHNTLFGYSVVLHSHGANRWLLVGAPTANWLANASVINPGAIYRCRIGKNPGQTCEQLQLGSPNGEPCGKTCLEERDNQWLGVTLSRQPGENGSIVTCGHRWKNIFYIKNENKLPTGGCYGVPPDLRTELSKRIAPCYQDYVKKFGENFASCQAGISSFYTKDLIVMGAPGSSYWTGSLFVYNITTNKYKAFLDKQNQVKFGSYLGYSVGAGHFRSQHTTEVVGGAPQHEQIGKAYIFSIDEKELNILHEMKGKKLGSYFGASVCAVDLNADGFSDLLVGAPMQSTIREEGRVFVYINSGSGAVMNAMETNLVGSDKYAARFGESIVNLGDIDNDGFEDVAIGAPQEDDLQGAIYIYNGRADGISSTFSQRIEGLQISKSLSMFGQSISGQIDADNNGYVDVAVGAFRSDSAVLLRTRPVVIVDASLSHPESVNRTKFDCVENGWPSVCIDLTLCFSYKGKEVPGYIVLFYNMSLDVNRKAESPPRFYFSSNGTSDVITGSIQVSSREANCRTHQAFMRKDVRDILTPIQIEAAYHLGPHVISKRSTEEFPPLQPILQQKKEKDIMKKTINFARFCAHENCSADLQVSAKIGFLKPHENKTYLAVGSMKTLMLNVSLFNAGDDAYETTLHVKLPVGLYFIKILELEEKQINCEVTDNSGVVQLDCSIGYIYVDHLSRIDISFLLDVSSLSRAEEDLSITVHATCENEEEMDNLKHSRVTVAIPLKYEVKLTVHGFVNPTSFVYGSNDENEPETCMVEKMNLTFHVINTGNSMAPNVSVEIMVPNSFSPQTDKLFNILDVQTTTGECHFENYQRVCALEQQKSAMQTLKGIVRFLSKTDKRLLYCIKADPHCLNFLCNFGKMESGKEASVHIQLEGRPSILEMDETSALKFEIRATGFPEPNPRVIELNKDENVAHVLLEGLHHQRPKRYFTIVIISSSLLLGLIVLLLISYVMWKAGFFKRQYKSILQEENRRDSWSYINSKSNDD
AI-2 QS modul – modulates the Vibrio harveyi AI-2 quorum sensing system. activity change, % at 7.5 µM. 0.4% of 300,000 active. Vibrio harveyi JMH597 AI-2 luminescence/OD600 ratio, 9 h; hits give low values; strain lacks LuxN and CqsS sensors; 0 = neutral-control median. AID 2094; in the data active means activity change below about -75%, passing the limit was not always enough;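 further: luminescence divided by OD600 gain over 9 h not by final OD600 alone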
The depositor's hits bear a star; i = inactive; . = no result shown. Most compounds without a hit are left out; they make up all but 2.2% or so of the library.

SMILES | Platelet DG rel | HIF act | CHT allo act | CHT block | VLA-4 inh | AI-2 QS modul
COC(=O)c1c(-c2ccc(OC)cc2)sc2ccc(N3CCOCC3)cc12 | . | . | . | . | 10.6 | .
CCN(CC)c1ccc(/C=N/NC(=O)c2ccoc2C)c(O)c1 | 117.3* | 64.4* | i | i | -7.0 | -0.2
O=C(NCC1CCCO1)c1sc2cc(Cl)ccc2c1Cl (centres undefined) | -11.6 | 9.9* | i | i | -8.3 | 23.8
O=C(N/N=C/c1cc2c(cc1Br)OCO2)c1c[nH]c2ccccc12 | -11.3 | 1.2 | i | i | 50.3* | 5.5
CCNS(=O)(=O)c1c(C)cc(N2CCCC2=O)cc1C | -2.6 | -0.3 | i | i | 3.9 | 13.7
N#Cc1ccc(C(=O)CN2CCN(c3ccccc3)CC2)cc1 | -5.9 | 0.4 | i | i | 6.1 | 2.7
O=C(Cn1c(SCC(=O)N2CCCc3ccccc32)nc2ccccc21)N1CCCC1 | -6.6 | 69.6* | i | i | -0.8 | 13.3
CCOc1cc(C(=S)N2CCOCC2)ccc1OC(=O)c1cc(OC)c(OC)c(OC)c1 | 0.5 | 0.3 | i | i | 21.5 | -2.6
O=C1Nc2ccccc2Nc2ncccc21 | 61.5* | -0.3 | i | i | 7.1 | 11.0
COc1cc2c(cc1OC)-c1cc(Nc3ccc(C)cc3)nc(=O)n1CC2 | 113.0* | -11.3 | i | i | 10.4 | 32.7
O=C1CSCN1c1ccc(Cl)cc1 | 5.6 | 184.3* | i | i | 13.2 | 0.7
O=C(N/N=C/c1c(O)ccc2ccccc12)c1cccc(C(F)(F)F)c1 | 11.1 | 13.9* | i | i | -7.6 | 19.4
O=C(N/N=C/c1cccs1)c1ccc2c(c1)OCO2 | 1.2 | 1.3 | i | i | -6.3 | 11.1
CCC1(c2ccccc2)NC(=O)N(CC(=O)NCc2ccc(OC)cc2)C1=O (centres undefined) | -4.4 | 1.5 | i | i | 29.6 | -80.2*
Cc1cc(NC(=O)CSCC(=O)Nc2ccccc2N2CCCCC2)no1 | 50.5* | -0.5 | i | i | 22.6 | 13.4
CCCC(c1nnnn1Cc1cccs1)N1CCN(C2CCCC2)CC1 (centres undefined) | 2.8 | -0.8 | 6.27* | i | -2.1 | 20.7
O=S(=O)(NCCc1cn2ccccc2n1)c1ccc2c(c1)CCCC2 | 57.0* | -0.1 | i | i | 0.0 | 19.5
COc1ccc(S(=O)(=O)N2CCCCC2)cc1NC(=O)CCCNC(=O)c1ccc(Cl)cc1 | . | . | . | . | -3.8 | .
Cc1ccsc1C(=O)N/N=C/c1ccc2c(c1)OCO2 | 65.6* | 1.6 | i | i | -3.6 | 12.6
COC(=O)Cc1ccc(NC(=S)NCCCN2CCOCC2)cc1 | -4.4 | 0.6 | i | -6.78* | -20.3 | 21.2
O=C(Cn1cccc1C(=O)c1ccccc1)NCc1ccc(F)cc1 | -0.8 | 0.7 | i | i | -2.3 | 10.7
CCN(CC)S(=O)(=O)c1ccc(OCC(=O)NC(=O)c2ccccc2OC)c([N+](=O)[O-])c1 | 23.5 | -0.1 | i | i | 4.8 | 19.8
N/C(=N/OC(=O)c1ccccc1Cl)c1ncc([N+](=O)[O-])s1 | -4.1 | 1.9 | i | i | -11.2 | -86.3*
Cc1cccc(NC(=O)COC(=O)CN2CCCCCC2=O)c1C | . | . | . | . | 12.2 | .
CCOC(=O)c1c(S(=O)(=O)N2CCCC(C)C2)c(C)n(C)c1C (centres undefined) | -8.2 | -0.7 | i | i | -2.3 | -10.3
SMILES | Platelet DG rel | HIF act | CHT allo act | CHT block | VLA-4 inh | AI-2 QS modul
CCOC(=O)c1ccc(S(=O)(=O)N2CCN(C3CCCC3)CC2)cc1 | -1.9 | -0.2 | i | i | 11.5 | 3.6
CC(C)N(C(=O)[C@H]1CC(CC(=O)NCCC2=CCCCC2)C(=O)N2CCc3c([nH]c4ccccc34)[C@]12C)C(C)C (some centres undefined) | . | . | . | . | -9.4 | .
c1ccc(Cn2c(CNc3nc4ccccc4n3CCN3CCCCC3)nc3ccccc32)cc1 | -23.7 | 0.1 | i | i | 5.2 | 9.4
C[N+]1=C(/C=C/Nc2ccccc2Cl)C(C)(C)c2ccccc21 | 23.5 | -0.9 | i | i | i | 19.2
CCc1c(C)nc2ncnn2c1Nc1ccccc1C | -0.2 | -16.1 | i | i | 11.0 | 9.7
COC(=O)C(NC(=O)c1c(C)nn(C)c1Cl)c1ccccc1 (centres undefined) | 4.8 | 609.3* | i | i | 7.4 | 12.1
CC(=O)N1CCC(=NNc2nc3ccccc3[nH]2)CC1 | -6.6 | 22.1* | i | i | 2.5 | 13.4
Cc1nc2[nH]c(=O)c3c(n2n1)NC1=C(C(=O)CC(C)(C)C1)C3c1ccc(F)cc1 (centres undefined) | 12.0 | -0.2 | i | i | 0.8 | 14.9
Cc1ccnc(N2CCCC(C(=O)Nc3cccc(C)c3C)C2)n1 (centres undefined) | 5.7 | 0.0 | i | i | 7.3 | 8.6
COc1ccc(O)c(/C=N/NC(=O)c2ccc(OCc3cccc(Br)c3)cc2)c1 | -1.1 | 15.7* | i | i | 0.6 | 12.8
Cc1nc(N2CCN(C(=O)COc3ccccc3)CC2)c2c(C)c(C)sc2n1 | -4.1 | -0.2 | i | -7.53* | -8.6 | -3.9
CCC1CCCCN1CCCNC(=O)c1ccc2c(c1)N(Cc1c(F)cccc1Cl)C(=O)CS2 (centres undefined) | 16.7 | -0.2 | i | -5.38* | 3.0 | 8.9
COc1cc(O)oc1C=Nc1ccc(C(=O)O)cc1 | 70.1* | 1.1 | i | i | 10.5 | 17.8
CN(C)c1ccc(/C=N/NC(=O)c2ccnn2C)cc1 | 73.0* | 1.1 | i | i | 18.2 | 8.6
COc1cc2c(cc1OC)-c1cc(Nc3ccc4c(c3)OCCO4)nc(=O)n1CC2 | 50.7* | -1.2 | i | i | 19.8 | 21.8
Cn1c(N)c(C(=O)COC(=O)COc2ccc(C#N)cc2)c(=O)n(C)c1=O | 0.7 | 0.1 | i | i | -1.3 | 24.2
Cc1c(CCOC(=O)C23CC4CC(CC(C4)C2)C3)sc[n+]1CC#N | 0.7 | 0.0 | i | i | 4.5 | -1.4
COc1ccc(CC(=O)N/N=C(\C)CC(=O)Nc2ccc3c(c2)OCCO3)cc1OC | 1.0 | -0.2 | i | i | 16.7 | 9.6
CC(C)n1c(=NC(=O)c2ccco2)c(C#N)cc2c(=O)n3ccccc3cc21 | -16.0 | 0.3 | 7.2* | i | -3.0 | -3.4
Cc1cc(C)cc(N2C(N)=NC(N)=NC2c2ccccc2F)c1 (centres undefined) | -0.9 | -1.1 | i | i | -1.8 | 14.3
O=C(CC1C(=O)NC2CCCCC2N1C(=O)c1ccc(F)cc1)Nc1ccccc1 (centres undefined) | -2.6 | -0.1 | i | i | 12.0 | 27.8
COC(=O)Cc1ccc(NC(=S)Nc2ccc(N3CCOCC3)cc2)cc1 | 0.0 | 2.4 | i | i | 6.7 | -3.6
S=C(NCc1ccco1)Nc1cc(-c2ccccc2)[nH]n1 | -16.1 | 0.5 | i | i | 7.1 | -81.5*
Cc1ccc(Cn2ncc(Cl)c(Cl)c2=O)cc1 | 1.2 | -0.3 | i | i | -11.7 | 12.2
